# Results published in PubChem BioAssay AID588814 (The Scripps Research Institute Molecular Screening Center, 2011).
# About 1,200 (0.33%) of roughly 360,000 compounds were called active. This is one part of a sample in which actives are shown more often than they occur. Values without a mark were called inactive.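 Rule for the calls: active = activation above the run's mean compound activation plus 3 SD (cut at about 16% in these data); inactive = the rest.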
# Target: Muscarinic acetylcholine receptor M1 (Homo sapiens) (UniProt P11229)
# Assay: human M1 muscarinic receptor agonists, primary screen, Fluo-8 calcium fluorescence, CHO-K1 cells, HTS (AID 588814);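 note: peak over basal fluorescence ratio within a 140 s kinetic read after compound addition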
# Details: CHO-K1 hM1, Fluo-8 calcium fluorescence, agonist mode; at 3 µM; active compounds read high; 0% DMSO, 100% acetylcholine EC100
# Sequence of Muscarinic acetylcholine receptor M1 (Homo sapiens) (P11229 whole entry, looked up): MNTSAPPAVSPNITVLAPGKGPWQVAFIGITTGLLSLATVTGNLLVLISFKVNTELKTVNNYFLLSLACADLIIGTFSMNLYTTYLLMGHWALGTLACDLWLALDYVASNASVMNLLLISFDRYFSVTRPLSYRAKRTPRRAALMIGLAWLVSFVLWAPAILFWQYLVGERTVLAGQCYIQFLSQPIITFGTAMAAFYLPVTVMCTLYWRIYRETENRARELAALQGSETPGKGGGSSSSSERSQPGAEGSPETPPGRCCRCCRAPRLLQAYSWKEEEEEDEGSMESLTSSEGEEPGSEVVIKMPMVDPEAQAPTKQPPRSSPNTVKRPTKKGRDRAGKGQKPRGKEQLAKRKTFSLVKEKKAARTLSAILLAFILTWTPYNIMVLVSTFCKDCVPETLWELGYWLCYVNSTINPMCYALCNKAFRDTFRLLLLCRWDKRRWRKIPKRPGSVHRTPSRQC
row,Structure (SMILES),activation
1,Cc1ccc(/C=C/C(=O)OCC(=O)NCc2ccc(Cl)cc2)o1,-3.98%
2,Cc1ccc(C2(C)NC(=O)N(CC(=O)Nc3ccccc3C(=O)N3CCCCC3)C2=O)cc1 (centres undefined),0.58%
3,O=C(NCCc1c[nH]c2ccccc12)C1CCN(Cc2ccc(Br)cc2)CC1,-4.6%
4,CCN1/C(=C\c2ccc3ccccc3[n+]2CC)Sc2cc(C)ccc21,26.1% (active)
5,COc1ccccc1S(=O)(=O)c1c(C)cc(C)[nH]c1=O,-1.5%
6,Nc1cc(=O)n(Cc2ccccc2)c(=O)n1Cc1ccccc1,-2.41%
7,COCCNC(=O)C1CCCN(Cc2ccccc2Cl)CC1 (centres undefined),-7.52%
8,CC(=O)OC(C)C[N+](C)(C)C (centres undefined),115% (active)
9,CN(C)CCNC(=O)c1ccc(Cl)c2cc3ccccc3nc12,-6.82%
10,CN(C(=O)CN1C(=O)NC(C)(CCc2ccccc2)C1=O)c1ccccc1 (centres undefined),-0.73%
11,Cc1nc2ccccc2n1C(=O)N1CCOCC1,-1.92%
12,CC(C)CNC(=O)C1CCCN(S(=O)(=O)c2ccc(-n3cnnn3)cc2)C1 (centres undefined),-2.97%
13,COCCNc1cc(-c2ccccc2)nc2cc(-c3cccc(F)c3)nn12,-4.59%
14,Nc1ncnc2c1ncn2[C@@H]1O[C@H](CNC(=O)[C@H](N)Cc2cccnc2)[C@@H](O)[C@H]1O,-1.79%
15,Cc1cc(Br)cn2c(Cc3ccsc3)c(-c3ccc(C#N)cc3)nc12,-1.39%
16,CC(Oc1ccc2ccccc2c1)C(=O)NNC(=S)NC(=O)c1ccco1 (centres undefined),51.6% (active)
17,COc1cc(OC)c(N2CC(C(=O)Nc3cc(Cl)ccc3N3CCOCC3)CC2=O)cc1Cl (centres undefined),-5.02%
18,O=C(Nc1ccc(Cl)cc1)N1CCc2[nH]c3ccccc3c2C1,21.6% (active)
19,Cc1cccc(NC(=S)NCCc2ccc(Cl)cc2)c1C,-5.48%
20,O=C(COC(=O)/C=C/c1cn(-c2ccccc2)nc1-c1cccnc1)Nc1ccc(Cl)cc1Cl,-5.6%
21,CC(=O)Nc1ccc(OC(=O)COc2ccc(Br)cc2)cc1,-5.95%
22,COc1cccc(C=CC(=O)C=CC=Cc2ccccc2)c1,-0.1%
23,COc1ccc(C2/C(=C(/O)c3ccc4c(c3)CC(C)O4)C(=O)C(=O)N2Cc2ccncc2)cc1 (centres undefined),-3.47%
24,CC(Oc1ccccc1)C(=O)Nc1oc(-c2ccco2)c(-c2ccco2)c1C#N (centres undefined),-4.2%
25,Cc1ccccc1NC(=S)NC(=O)Cc1ccc(Cl)cc1,29.9% (active)
26,COc1ccc(C(=O)/C=C/Nc2ccccn2)cc1,55% (active)
27,O=C(COc1ccc(Cl)cc1)Nc1ccccc1CO,-3.25%
28,CCOc1ccc(NC(=O)CC(Cc2ccc(Cl)cc2)C(=O)O)cc1 (centres undefined),-7.97%
29,CC(=O)Nc1cccc(C(=O)OCC(=O)c2ccc3c(c2)OCO3)c1,6.09%
